Experimental data as given in PubChem BioAssay.
“And” between values parts separate entries of the source, which are not always exact repeats. Equal values may be shown once. The source made the active and inactive calls. Cut-off read from the data, not from the text of the source, unless noted: active = parasite load remaining mostly below about 12% (no sharp cut-off); inactive = mostly above about 10%.

Tests used:
[1] = P. berghei load reduction in hepatocytes – cell-based, HepG2, luciferase luminescence, HepG2 viability, primary screen (AID 624349);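 note: 100% = mean of DMSO negative control wells on the same plate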; conditions: P. berghei liver stage in HepG2, luciferase luminescence, concentration not given here; parasite load remaining: stronger effect = lower value; viability: measured here: HepG2 viability without parasites
[2] = viability loss with induced miR-34 in A549 – imaging, A549 dox-inducible miR-34, nuclei and caspase counts, primary screen (AID 1347080;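 active = compounds whose cell count with miR-34 switched on is under 0.7 times the count with it off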); conditions: A549 miR-34 inducible, Hoechst nuclei count, 48 h
[3] = MELAS cybrid and Rieske KO viability enhancers – cell-based, MELAS cybrids, Rieske KO mouse fibroblasts, CellTiter-Glo, primary screen (AID 1508586;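 active = mean z-score across replicates of 1.96 or higher in either the MELAS or the Rieske mutant cell line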;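 note: z relative to plate mean and SD of compound and empty wells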); conditions: low glucose
[4] = compounds altering viability of human ES cells (AID 493140; call rule not given here;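 note: cells exposed to compounds for four days before counting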); conditions: human embryonic stem cell survival screen; stronger effect = higher value
[5] = signal quenchers or enhancers, Cy5 substrate/SSB – biochemical, NIH Clinical Collection, E. coli SSB, artefact control for HCV NS3 helicase inhibitor project (AID 743268; call rule not given here); conditions: Cy5-oligo bound E. coli SSB, fluorescence interference
[6] = test system: Hepatitis C virus NS3 helicase; experiment: blockers of NS3h binding to DNA – biochemical, fluorescence polarization, NIH Clinical Collection, primary screen (AID 743270; call rule not given here); conditions: NS3 helicase binding to Cy5-dT15 DNA, stronger effect = higher value, concentration not given here
[7] = target: Single-stranded DNA-binding protein (Escherichia coli (strain K12)) (UniProt P0AGE0); experiment: SSB-ssDNA binding inhibitors – biochemical, fluorescence polarization, NIH Clinical Collection, counter-screen for HCV NS3 helicase inhibitor project (AID 743271; in the data active = inhibition above about 28%); conditions: E. coli SSB-DNA binding, stronger effect = higher value, concentration not given here
[8] = compounds distorting NS3 helicase fluorescence signal – biochemical, NIH Clinical Collection, artefact control for HCV NS3 helicase inhibitor project (AID 743272; call rule not given here;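 note: HCV NS3 helicase with a Cy5 labelled single stranded DNA probe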); conditions: fluorescence interference counterscreen, HCV NS3 helicase assay; stronger effect = lower value
[9] = stronger effect = lower value, cell number ratio, induced over uninduced
[10] = measured here: relative caspase fold change +Dox/-Dox
[11] = measured here: total cells with miR-34 induction, stronger effect = lower value
[12] = measured here: total cells without miR-34 induction
[13] = MELAS cybrid survival, CellTiter-Glo 48 h, stronger effect = higher value
[14] = Rieske KO mouse fibroblast survival, CellTiter-Glo 72 h

| SMILES | parasite load remaining [1] | viability [1] | fold change [2, 9] | fold change [2, 10] | cell count [2, 11] | cell count [2, 12] | z-score [3, 13] | z-score [3, 14] | survival [4] | fluorescence ratio [5] | inhibition [6] | inhibition [7] | fluorescence ratio [8] |
| --- | --- | --- | --- | --- | --- | --- | --- | --- | --- | --- | --- | --- | --- |
| CC1(C)S[C@@H]2[C@H](NC(=O)C(C(=O)O)c3ccsc3)C(=O)N2[C@H]1C(=O)O (some centres undefined) | 73.9% (inactive) | 69.2% | 0.946 (inactive) | 0.678 | 9480 | 10000 | 0.609 (inactive) | 0.365 | – | – | – | – | – |
| COc1ccc2cc([C@@H](C)C(=O)O)ccc2c1 | 124% (inactive) and 104% (inactive) | 101% and 92.4% | 0.747 (inactive) | 1.43 | 6320 | 8450 | -0.0303 (inactive) | -0.487 | 10.1 (inactive) | 0.94 (inactive) | 0.66% (inactive) | 8.27% (inactive) | 0.94 (inactive) |
| CC[C@@]1([C@@H]2O[C@@H]([C@H]3O[C@@](O)(CO)[C@H](C)C[C@@H]3C)C[C@@H]2C)CC[C@H]([C@]2(C)CC[C@]3(C[C@H](O)[C@@H](C)[C@@H]([C@@H](C)[C@@H](OC)[C@H](C)C(=O)O)O3)O2)O1 (stereo in doubt) | -0.09% (active) | 93.8% | 0.901 (inactive) | 1.01 | 2780 | 3090 | -2.78 (inactive) | -1.77 | – | – | – | – | – |
| CN(C)CC/C=C1\c2ccccc2CSc2ccccc21 | 36.7% (inactive) | 110% | 0.831 (inactive) | 1.19 | 6880 | 8280 | -0.0112 (inactive) | -0.183 | – | – | – | – | – |
| COc1ccc2c(c1)N(C[C@H](C)CN(C)C)c1ccccc1S2 | 76.2% (inactive) | 87.8% | 0.88 (inactive) | 1.53 | 7810 | 8880 | -1.21 (inactive) | -0.494 | 1.83 (inactive) | – | – | – | – |
| CCCC1C(=O)N2C(N(C)C)=Nc3ccc(C)cc3N2C1=O (centres undefined) | 172% (inactive) | 71.8% | 0.881 (inactive) | 0.721 | 8830 | 10000 | 0.00688 (inactive) | -0.91 | 9.17 (inactive) | – | – | – | – |
| O=C1Cc2c([nH]c3ccc(Br)cc23)-c2ncccc2N1 | 39% (inactive) | 165% | 0.879 (inactive) | 0.672 | 2970 | 3380 | 1.05 (inactive) | -2.27 | – | – | – | – | – |
| CCCC(=O)Nc1ncnc2c1ncn2[C@@H]1O[C@@H]2OP(=O)(O)OC[C@H]2[C@H]1OC(=O)CCC | 71.6% (inactive) | 101% | 0.912 (inactive) | 1.18 | 9650 | 10600 | 0.66 (inactive) | 0.0496 | – | – | – | – | – |
| CC(C)(C)C(=O)OCOC(=O)[C@@H]1N2C(=O)[C@@H](N=CN3CCCCCC3)[C@H]2SC1(C)C | 86.3% (inactive) | 108% | 0.956 (inactive) | 0.721 | 9610 | 10100 | 0.579 (inactive) | -0.414 | 17.2 (inactive) | – | – | – | – |
| O=C(O)C=Cc1ccc(O)c(O)c1 | 59.8% (inactive) | 95.6% | 0.886 (inactive) and 0.85 (inactive) | 1.16 and 0.929 | 9150 and 8100 | 10300 and 9530 | -0.35 (inactive) | 0.227 | 7.75 (inactive) | – | – | – | – |
| C=CC1=C(C(=O)O)N2C(=O)[C@@H](NC(=O)/C(=N\OCC(=O)O)c3csc(N)n3)[C@H]2SC1 | 141% (inactive) | 105% | 0.851 (inactive) | 1.38 | 8960 | 10500 | 0.308 (inactive) | 0.0804 | – | – | – | – | – |
| CNCC(O)c1ccc(OC(=O)C(C)(C)C)c(OC(=O)C(C)(C)C)c1 (centres undefined) | 97.5% (inactive) and 55.6% (inactive) | 100% and 75.1% | 0.893 (inactive) | 0.873 | 8640 | 9680 | -1.22 (inactive) | -0.55 | 4.83 (inactive) | – | – | – | – |
| CC(=O)O[C@]1(C(C)=O)CC[C@H]2[C@@H]3C=C(C)C4=CC(=O)CC[C@@H]4[C@H]3CC[C@@]21C | 85.6% (inactive) | 73.5% | 0.942 (inactive) | 0.745 | 8790 | 9330 | -0.763 (inactive) | -0.219 | – | – | – | – | – |
| C=CC[N@@+]12CC[C@]34c5ccccc5N5/C=C6\C7N(/C=C(\C53)[C@@H](C[C@@H]41)/C(=C/CO)C2)c1ccccc1[C@@]71CC[N@@+]2(CC=C)C/C(=C\CO)[C@@H]6C[C@@H]12 (some centres undefined) | 122% (inactive) | 74.4% | 0.909 (inactive) | 0.771 | 9290 | 10200 | 0.0835 (inactive) | -0.352 | – | – | – | – | – |
| CC(C)(C)CC(C)(C)c1ccc(OCOCCOCCO)c(Cc2cc(C(C)(C)CC(C)(C)C)cc(Cc3cc(C(C)(C)CC(C)(C)C)ccc3OCOCCOCCO)c2OCOCCOCCO)c1 | 112% (inactive) | 98.8% | 0.877 (inactive) | 1.23 | 7920 | 9040 | -2.08 (inactive) | -1.21 | 1.75 (inactive) | – | – | – | – |
| CN[C@H](CC(C)C)C(=O)N[C@H]1C(=O)N[C@@H](CC(N)=O)C(=O)N[C@H]2C(=O)N[C@H]3C(=O)N[C@H](C(=O)N[C@H](C(=O)O)c4cc(O)cc(O)c4-c4cc3ccc4O)[C@H](O)c3ccc(c(Cl)c3)Oc3cc2cc(c3O[C@@H]2OC(CO)[C@@H](O)[C@H](O)[C@H]2O[C@H]2C[C@](C)(N)[C@H](O)[C@H](C)O2)Oc2ccc(cc2Cl)[C@H]1O (some centres undefined) | 59.3% (inactive) | 113% | 0.843 (inactive) | 1.57 | 8980 | 10700 | -0.371 (inactive) | -0.181 | – | – | – | – | – |
